We go through six molecules from PubChem BioAssay (Tox21).

Experiment [1] addresses Progesterone receptor (Homo sapiens) (UniProt P06401). Nature of the experiment: qHTS assay to identify small molecule agonists of the progesterone receptor (PR) signaling pathway (AID 1346784; calls by dose curve; further: nearly all actives have a fitted effect of over 30% in size). Put shortly: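 The screen uses PR-UAS-bla HEK 293T cells in charcoal-stripped serum (2%). Compounds are applied for 16 hr at 37C after a 6 hr pre-incubation, and reporter activity is detected with a FRET beta-lactamase substrate after 2 hr at room temperature.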

Experiment [2] shares this target. Nature of the experiment: qHTS assay to identify small molecule antagonists of the progesterone receptor (PR) signaling pathway (AID 1346795; active means well fitted inhibition curve with a large enough effect in the signal ratio in the repeat runs, not every such curve was filed as active; the % refers to the signal ratio). Put shortly:
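After 6 hr plating at 37C in 2% stripped-serum medium, PR-UAS-bla HEK293T cells got compounds, then 1 nM R5020. Sixteen hours later, LiveBLAzer substrate was applied for 2 hr at room temperature and fluorescence was recorded.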
(In qHTS, concentration-response curves come from the screen itself.)

A short description of experiment [3]: qHTS assay to identify small molecule antagonists of the progesterone receptor (PR) signaling pathway - cell viability counter screen (AID 1346798). Further: series mostly up to about 92 µM; nearly all actives have a fitted effect of over 50% in size. In outline:
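Viability was determined by ATP-based luminescence (CellTiter-Glo) in PR-UAS-bla HEK293T cells cultured in 2% charcoal-stripped serum and incubated 16 hr with compounds under R5020 stimulation.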

The nature of experiment [4]: qHTS assay to identify small molecule antagonists of the TGF-beta/Smad signaling pathway - cell viability counter screen (AID 1346824). Further: nearly all actives have a fitted effect of over 50% in size. Put shortly: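 Cytotoxicity counter-screen run in the same wells as the beta-lactamase Smad reporter read: CellTiter-Glo luminescence after 30 min at room temperature. HEK 293T SBE-bla cells had 5 hr compound exposure at 37 C with TGF-beta1 (0.25 ng/mL stock).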

Experiment [5] is described as follows: qHTS assay to identify small molecule agonists of the TGF-beta/Smad signaling pathway (AID 1346859; active means well fitted activation curve with a large enough effect in the signal ratio in the repeat runs, not every such curve was filed as active; the % refers to the signal ratio; further: series mostly up to about 77 µM). Put shortly: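 Dual-wavelength fluorescence (460/530 nm emission) quantified beta-lactamase expression under the Smad binding element in HEK 293T cells following 5 hr compound treatment at 37 C.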
A short description of experiment [6]: Human pregnane X receptor (PXR) small molecule agonists, qHTS cell viability counter screen (AID 1346977). Further: nearly all actives have a fitted effect of over 50% in size. In outline:
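HepG2 cells stably carrying the PXR-Luc reporter are cultured with 5% charcoal-stripped FBS and treated with compounds for 24hr. CellTiter-Fluor is added at 23hr and fluorescence is read after 1hr.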

Experiment [7] in a line: Caspase-3/7 induction in HepG2 cells by small molecules, qHTS assay (AID 1346978). Further: nearly all actives have a fitted effect of over 15% in size. Put shortly:
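Caspase-3/7 induction was measured by Caspase-Glo 3/7 luminescence (30 min, room temperature) after a 17 hr compound exposure of wild-type HepG2 cells seeded at 2,000 per well and pre-incubated 5 hr.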

The nature of experiment [8]: Caspase-3/7 induction in CHO-K1 cells by small molecules, qHTS cell viability counter screen (AID 1346979). Further: nearly all actives have a fitted effect of over 35% in size. Put shortly: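 Seeding: 1,500 CHO-K1 cells/well. Rest: 5hr, 37C. Treatment: compounds in DMSO, 16hr. Read: CellTiter-Fluor, 1hr, fluorescence.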
The nature of experiment [9]: Caspase-3/7 induction in CHO-K1 cells by small molecules, qHTS assay (AID 1346980). Further: nearly all actives have a fitted effect of over 15% in size. Put shortly:
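Luminescent Caspase-Glo 3/7 read (30min, room temperature) quantified apoptosis induction. Cells were wild-type CHO-K1, treated with compound for 17hr at 37 C and 5% CO2.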

The nature of experiment [10]: Caspase-3/7 induction in HepG2 cells by small molecules, qHTS cell viability counter screen (AID 1346981). Further: nearly all actives have a fitted effect of over 30% in size. Further: potency means the concentration at half of the fitted maximal effect. In outline: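 Counter screen for cytotoxicity: HepG2 exposed 16 hr to compounds, then CellTiter-Fluor viability signal (fluorescence, 1 hr reagent incubation).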
Experiment [11] has as its target Nuclear receptor subfamily 1 group I member 2 (Homo sapiens) (UniProt O75469). Nature of the experiment: Human pregnane X receptor (PXR) small molecule agonists, qHTS assay (AID 1346982). Further: nearly all actives have a fitted effect of over 35% in size. Further: potency means the concentration at half of the fitted maximal effect. In outline: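 Luminescence (ONE-Glo, 30 min RT) after 24 hr compound exposure of PXR-Luc HepG2 cells; cells rested 5 hr post-plating in 5% charcoal-stripped FBS medium.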
Experiment [12] deals with Nuclear receptor subfamily 1 group I member 2 (Rattus norvegicus) (UniProt Q9R1A7). Kind of experiment: Rat pregnane X receptor (rPXR) activation by small molecules, qHTS assay (AID 1346983). Further: nearly all actives have a fitted effect of over 20% in size. Conditions: rPXR luciferase reporter cells, One-Glo luminescence, 24 h; stronger effect = higher value. Put shortly: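 Luminescent readout (One-Glo luciferase, 30 min room temperature) followed 24 hr compound treatment at 37 C of rPXR cells plated 2,000 per well and preincubated 5hr; qHTS format with compounds delivered in DMSO.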

Experiment [13] deals with Nuclear receptor subfamily 1 group I member 2 (Homo sapiens) (UniProt O75469). Nature of the experiment: CYP3A4 induction through human pregnane X receptor (PXR) by small molecules, qHTS assay (AID 1346984). Further: nearly all actives have a fitted effect of over 40% in size. In outline: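 DPX-2 reporter cells; 24h cpd, 37C; Luciferin-IPA 3uM final x3h; One-Glo 30 min RT; lumi read.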
Experiment [14] has the same target. Nature of the experiment: Human pregnane X receptor (PXR) activation by small molecules, qHTS assay (AID 1346985). Further: nearly all actives have a fitted effect of over 40% in size. In outline:
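DPX-2 cells (HepG2 co-transfected with a PXR response element and a CYP3A4-promoter luciferase construct) were seeded at 2,000 per well, rested 5 hr at 37C, then exposed to DMSO-dissolved compounds for 24 hr. Activation was read as luciferase luminescence.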

For experiment [15], the target named is Cytochrome P450 2D6 (Homo sapiens) (UniProt P10635). Nature of the experiment: Cytochrome P450 Family 2 Subfamily D Member 6 (CYP2D6) small molecule antagonists: luciferase reporter qHTS assay (AID 1671196). Further: nearly all actives have a fitted effect of over 50% in size. Further: potency means the concentration at half of the fitted maximal effect. In outline: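 Inhibition of CYP2D6 was gauged by loss of luminescence, since light produced tracks the luciferin generated from a proluciferin substrate. A 10 min room-temperature preincubation preceded 1 h NADPH-supported turnover.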
(In general: A reporter such as luciferase makes a cellular process visible.)

Experiment [16] addresses Cytochrome P450 2C19 (Homo sapiens) (UniProt P33261). Kind of experiment: Cytochrome P450 Family 2 Subfamily C Member 19 (CYP2C19) small molecule antagonists: luciferase reporter qHTS assay (AID 1671197). Further: nearly all actives have a fitted effect of over 65% in size. Further: potency means the concentration at half of the fitted maximal effect. Put shortly:
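Enzyme-substrate mix with proluciferin substrate (P450-Glo CYP2C19 system) preincubated with compounds 10 min at room temperature; NADPH regeneration solution added, 37C for 1 h; detection reagent stops reaction, luminescence read after 20 min. Ketoconazole positive control.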

Experiment [17] has as its target Thyrotropin-releasing hormone receptor (Homo sapiens) (UniProt P34981). Nature of the experiment: qHTS assay to identify small molecule antagonists of the thyrotropin-releasing hormone receptor (TRHR) signaling pathway (AID 1346877; active means well fitted inhibition curve with a large enough effect in the repeat runs, not every such curve was filed as active; further: series mostly up to about 51 µM). In outline:
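In this cell-based calcium flux format, HEK293 cells expressing TRHR received test compound for 5 min before the agonist TRH (1 nM final). Dye loading lasted 2 h at 37 °C.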

The target is the same in experiment [18]. Kind of experiment: qHTS assay to identify small molecule agonists of the thyrotropin-releasing hormone receptor (TRHR) signaling pathway (AID 1346891; calls by dose curve; further: series mostly up to about 58 µM). Put shortly:
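Kinetic fluorescence (3 min, 1 s intervals) reported intracellular calcium after compound transfer onto TRHR-Hek293 cells pre-loaded with dye for 2 h at 37 °C.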

A short description of experiment [19]: qHTS assay to identify small molecule agonists of the progesterone receptor (PR) signaling pathway - cell viability counter screen (AID 1346799; calls by dose curve; further: nearly all actives have a fitted effect of over 45% in size). Put shortly: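 Viability was scored by ATP luminescence (CellTiter-Glo, 30 min, room temperature) in the same wells used for the reporter readout, after 16 hr compound exposure of PR-UAS-bla HEK293T cells.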

Several values for one entry are separate records, joined by “and”; a condition that tells them apart may be missing. Identical values can stand only once. Inconclusive results are not listed. Where a structure was tested more than once in an assay, its records may differ in their call. Activity calls are given as the source filed them. Unless noted, the call rests on the fitted dose curve; in most records, active means well fitted curve in the direction sought with a large enough effect in the repeat runs; inconclusive means weak or mixed curves; inactive means no such curve, though single readings can be large; an effect the other way counts as inactive or inconclusive.
On the % scale 0 is the no-effect control and ±100 the full control effect.

Chain of Cytochrome P450 2C19 (Homo sapiens) (P33261 whole entry, looked up): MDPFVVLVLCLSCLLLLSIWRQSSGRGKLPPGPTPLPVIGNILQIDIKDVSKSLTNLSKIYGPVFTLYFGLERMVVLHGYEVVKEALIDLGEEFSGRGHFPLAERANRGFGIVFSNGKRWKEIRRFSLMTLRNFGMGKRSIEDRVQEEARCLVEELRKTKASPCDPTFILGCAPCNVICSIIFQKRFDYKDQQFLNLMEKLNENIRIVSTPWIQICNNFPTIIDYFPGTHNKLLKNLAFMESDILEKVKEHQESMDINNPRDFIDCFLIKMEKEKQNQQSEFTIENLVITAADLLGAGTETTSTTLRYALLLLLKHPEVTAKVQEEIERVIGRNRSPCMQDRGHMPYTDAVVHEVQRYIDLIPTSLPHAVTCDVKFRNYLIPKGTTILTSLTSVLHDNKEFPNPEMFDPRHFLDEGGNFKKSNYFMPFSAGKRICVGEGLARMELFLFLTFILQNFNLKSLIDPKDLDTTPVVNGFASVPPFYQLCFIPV
Chain of Progesterone receptor (Homo sapiens) (P06401 whole entry, looked up): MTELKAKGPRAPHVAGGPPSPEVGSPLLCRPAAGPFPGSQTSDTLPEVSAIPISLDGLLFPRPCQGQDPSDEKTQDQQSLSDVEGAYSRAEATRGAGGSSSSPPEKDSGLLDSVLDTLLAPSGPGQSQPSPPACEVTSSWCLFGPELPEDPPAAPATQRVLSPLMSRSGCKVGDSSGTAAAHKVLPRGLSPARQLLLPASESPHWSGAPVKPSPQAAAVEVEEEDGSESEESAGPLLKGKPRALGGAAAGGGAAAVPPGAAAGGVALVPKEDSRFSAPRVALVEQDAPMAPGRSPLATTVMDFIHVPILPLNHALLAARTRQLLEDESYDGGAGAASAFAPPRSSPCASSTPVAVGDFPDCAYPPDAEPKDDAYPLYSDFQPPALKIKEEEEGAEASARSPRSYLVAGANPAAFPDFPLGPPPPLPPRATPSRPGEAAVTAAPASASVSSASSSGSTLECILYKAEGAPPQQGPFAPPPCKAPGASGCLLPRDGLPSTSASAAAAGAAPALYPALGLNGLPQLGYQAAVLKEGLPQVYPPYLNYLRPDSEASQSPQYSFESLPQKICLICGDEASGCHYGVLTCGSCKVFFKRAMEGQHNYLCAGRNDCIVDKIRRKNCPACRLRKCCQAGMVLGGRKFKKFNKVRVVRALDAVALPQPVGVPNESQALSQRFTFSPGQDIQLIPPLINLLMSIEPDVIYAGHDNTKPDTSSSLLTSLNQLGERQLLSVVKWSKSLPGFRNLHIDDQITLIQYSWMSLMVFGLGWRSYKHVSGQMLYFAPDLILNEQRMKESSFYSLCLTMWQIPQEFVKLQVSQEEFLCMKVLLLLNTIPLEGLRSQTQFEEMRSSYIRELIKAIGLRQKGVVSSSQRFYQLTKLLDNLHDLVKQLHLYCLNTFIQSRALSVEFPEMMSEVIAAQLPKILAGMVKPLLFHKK
Chain of Thyrotropin-releasing hormone receptor (Homo sapiens) (P34981 whole entry, looked up): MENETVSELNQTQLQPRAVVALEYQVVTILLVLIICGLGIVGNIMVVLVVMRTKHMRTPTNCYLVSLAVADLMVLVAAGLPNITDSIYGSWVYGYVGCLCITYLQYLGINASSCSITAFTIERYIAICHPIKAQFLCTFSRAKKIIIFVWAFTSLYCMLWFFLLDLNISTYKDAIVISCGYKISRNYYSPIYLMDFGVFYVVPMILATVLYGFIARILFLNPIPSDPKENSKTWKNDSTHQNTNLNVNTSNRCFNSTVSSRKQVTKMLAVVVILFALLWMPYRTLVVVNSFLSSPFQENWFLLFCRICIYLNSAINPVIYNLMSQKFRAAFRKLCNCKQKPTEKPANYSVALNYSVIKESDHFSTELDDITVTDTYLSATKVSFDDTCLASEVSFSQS
Chain of Nuclear receptor subfamily 1 group I member 2 (Homo sapiens) (O75469 whole entry, looked up): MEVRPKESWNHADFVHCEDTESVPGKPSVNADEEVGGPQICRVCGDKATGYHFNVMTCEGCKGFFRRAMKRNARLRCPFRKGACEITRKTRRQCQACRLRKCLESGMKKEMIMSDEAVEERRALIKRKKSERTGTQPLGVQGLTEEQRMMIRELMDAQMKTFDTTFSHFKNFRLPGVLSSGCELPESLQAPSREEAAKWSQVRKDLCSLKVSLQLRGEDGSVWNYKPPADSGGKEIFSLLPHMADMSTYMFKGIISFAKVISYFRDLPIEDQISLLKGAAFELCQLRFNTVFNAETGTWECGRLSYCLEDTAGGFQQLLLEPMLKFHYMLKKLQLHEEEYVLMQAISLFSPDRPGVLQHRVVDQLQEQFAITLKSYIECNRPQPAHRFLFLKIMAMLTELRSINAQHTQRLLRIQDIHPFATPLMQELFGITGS
Chain of Cytochrome P450 2D6 (Homo sapiens) (P10635 whole entry, looked up): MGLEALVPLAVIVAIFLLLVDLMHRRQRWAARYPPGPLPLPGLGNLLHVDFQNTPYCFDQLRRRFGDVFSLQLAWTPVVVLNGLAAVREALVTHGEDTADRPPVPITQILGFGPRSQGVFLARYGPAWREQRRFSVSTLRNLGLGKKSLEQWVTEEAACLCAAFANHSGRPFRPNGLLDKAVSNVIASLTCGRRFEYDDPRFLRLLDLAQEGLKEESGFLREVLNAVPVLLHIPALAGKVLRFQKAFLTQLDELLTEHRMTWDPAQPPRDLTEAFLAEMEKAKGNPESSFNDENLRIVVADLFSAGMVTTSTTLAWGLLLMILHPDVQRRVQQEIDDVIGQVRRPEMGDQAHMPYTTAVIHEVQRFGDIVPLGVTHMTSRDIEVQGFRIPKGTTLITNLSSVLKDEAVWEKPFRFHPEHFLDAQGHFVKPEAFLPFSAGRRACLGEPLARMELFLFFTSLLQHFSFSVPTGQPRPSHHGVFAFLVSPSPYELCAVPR
Chain of Nuclear receptor subfamily 1 group I member 2 (Rattus norvegicus) (Q9R1A7 whole entry, looked up): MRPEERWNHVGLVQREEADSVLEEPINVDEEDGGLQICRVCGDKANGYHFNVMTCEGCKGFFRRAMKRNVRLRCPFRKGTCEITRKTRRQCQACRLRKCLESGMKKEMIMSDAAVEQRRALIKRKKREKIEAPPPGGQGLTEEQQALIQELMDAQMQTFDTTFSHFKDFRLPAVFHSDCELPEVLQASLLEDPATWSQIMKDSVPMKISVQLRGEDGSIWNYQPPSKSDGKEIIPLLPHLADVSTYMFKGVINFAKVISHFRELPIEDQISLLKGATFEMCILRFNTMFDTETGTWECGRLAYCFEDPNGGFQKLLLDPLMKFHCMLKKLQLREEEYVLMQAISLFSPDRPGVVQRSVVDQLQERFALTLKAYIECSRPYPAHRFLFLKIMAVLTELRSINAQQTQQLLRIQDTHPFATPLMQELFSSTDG

With `CN1Cc2c(N)cccc2C(c2ccccc2)C1` (centres undefined), the Potency result in experiment [1], in experiment [2], in experiment [3], in [4], in [5] and in experiment [6] was “inactive” throughout. The Potency entry in experiment [7], in experiment [8], in experiment [9], in experiment [10], in experiment [11] and in experiment [13] was “inactive” each time. Also, the Potency result in [16] is “inactive”. Moreover, the max activation in experiment [12] was -2.53% (inactive). Moreover, in experiment [14], the result was inactive. Besides, the Potency in experiment [15] is 5.03 µM (active) and 12.3 µM (active).

For the molecule `COc1ccc2cc3[n+](cc2c1OC)CCc1cc2c(cc1-3)OCO2`, the Potency entry in [1], in experiment [2], in experiment [3], in experiment [4], in experiment [5] and in [17] was “inactive” in each case. The Potency result in experiment [7], in experiment [8], in [9] and in experiment [11] was “inactive” each time. Further, the molecule was classed as inactive in [18]. In addition, the Potency in [10] is 54.9 µM (active); in experiment [15] it was 180 nM (active) and 2.19 µM (active); in experiment [16], 20.2 µM (active) and inactive.

`Cc1ccccc1Cl`: the Potency result in experiment [3], in experiment [19], in experiment [4], in [5], in [6] and in [7] was “inactive” in each case. Besides, the Potency result in experiment [8], in [9], in [10], in [11], in experiment [15] and in [16] was “inactive” each time.

For `CC(C=O)Cc1ccc(C(C)(C)C)cc1` (centres undefined), the Potency entry in experiment [1], in experiment [2], in [3], in experiment [19], in experiment [4] and in experiment [5] was “inactive” each time. For the same molecule, the Potency entry in [17], in experiment [7], in experiment [8], in experiment [9], in [10] and in [11] was “inactive” throughout. The Potency result in experiment [15] and in [16] was “inactive” in each case. Moreover, the molecule was classed as inactive in [18].

For `CCc1cccc(CC)c1N`, the Potency entry in [1], in experiment [2], in experiment [3], in experiment [19], in experiment [4] and in [5] was “inactive” throughout. Moreover, the Potency entry in [6], in experiment [7], in [8], in experiment [9], in experiment [10] and in [11] was “inactive” each time. Also, the Potency entry in experiment [15] is “inactive”. Further, the Potency entry in [16] is “inactive and 79.6 µM (active)”.

On to `COCN(COC)c1nc(N(COC)COC)nc(N(COC)COC)n1`, for which the Potency result in [1], in experiment [2], in experiment [3], in [19], in [4] and in experiment [5] was “inactive” each time. The Potency result in [17], in experiment [7], in experiment [8], in experiment [9] and in experiment [15] was “inactive” each time. Further, the result in [18] was inactive. For the same molecule, in experiment [11], the Potency is 54.5 µM (active).
